Laboratory results taken from patent US20060069055, “Delivery of polynucleotides” (published 2006).

Target: NF-kB p65/p50 heterodimer (Homo sapiens, UniProt Q04206;P19838 Q04206:1-551,P19838:1-433)
Experiment: EMSA; competition against labelled probe 113/114
Details: protein: extract; tags: nuclear extract of LPS-stimulated THP-1 cells; dsDNA, one strand shown; PS at the 4 most 3' linkages of both strands
From the text: The EMSA assay was employed to characterize oligonucleotide decoys for the NF-κB transcription factor. […] Using the above modified oligonucleotides to compete for binding for the above-mentioned NF-κB family members, it was possible to compare the binding affinity of these oligonucleotides against the high affinity radiolabeled probe and each other. This assay has also enabled the design of a decoy which selectively binds particular members of the NF-κB family. By using increasing concentrations of various oligonucleotides, it was observed that, by deleting or changing targeted residues in the binding site, it was possible to specifically decrease the binding of the decoy molecule to p50/p50 homodimers, while retaining the affinity for p65/p50 and cRel/p50 heterodimers.
The NF-κB gel shift assays (EMSA) were performed as follows. A double-stranded oligonucleotide containing a consensus NF-κB binding site (5′ […].GGC 3′) (SEQ ID NO: 26) was end-labeled with γ³²P-ATP using T4 Polynucleotide Kinase (Promega). […] The dried gels were imaged and quantitated using a Typhoon 8600 Phosphorlmager (Amersham) and ImageQuant software. […]

Chain of NF-kB p65/p50 heterodimer (Q04206 whole entry, chain 1 of 2): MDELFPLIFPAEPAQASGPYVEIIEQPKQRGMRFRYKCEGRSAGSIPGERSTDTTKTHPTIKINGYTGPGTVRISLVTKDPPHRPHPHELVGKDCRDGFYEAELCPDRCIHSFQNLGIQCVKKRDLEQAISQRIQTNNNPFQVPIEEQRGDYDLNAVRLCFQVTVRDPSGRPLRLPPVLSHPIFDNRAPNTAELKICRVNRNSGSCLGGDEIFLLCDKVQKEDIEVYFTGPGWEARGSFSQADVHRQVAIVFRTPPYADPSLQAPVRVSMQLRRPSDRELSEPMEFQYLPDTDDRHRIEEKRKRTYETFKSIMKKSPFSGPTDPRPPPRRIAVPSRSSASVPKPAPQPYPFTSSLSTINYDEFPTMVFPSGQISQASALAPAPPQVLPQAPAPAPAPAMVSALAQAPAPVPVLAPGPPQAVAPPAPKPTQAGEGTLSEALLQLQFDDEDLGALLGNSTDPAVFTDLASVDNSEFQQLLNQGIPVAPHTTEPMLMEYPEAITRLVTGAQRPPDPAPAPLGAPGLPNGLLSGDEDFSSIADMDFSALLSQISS
Chain of NF-kB p65/p50 heterodimer (P19838 1-433, chain 2 of 2): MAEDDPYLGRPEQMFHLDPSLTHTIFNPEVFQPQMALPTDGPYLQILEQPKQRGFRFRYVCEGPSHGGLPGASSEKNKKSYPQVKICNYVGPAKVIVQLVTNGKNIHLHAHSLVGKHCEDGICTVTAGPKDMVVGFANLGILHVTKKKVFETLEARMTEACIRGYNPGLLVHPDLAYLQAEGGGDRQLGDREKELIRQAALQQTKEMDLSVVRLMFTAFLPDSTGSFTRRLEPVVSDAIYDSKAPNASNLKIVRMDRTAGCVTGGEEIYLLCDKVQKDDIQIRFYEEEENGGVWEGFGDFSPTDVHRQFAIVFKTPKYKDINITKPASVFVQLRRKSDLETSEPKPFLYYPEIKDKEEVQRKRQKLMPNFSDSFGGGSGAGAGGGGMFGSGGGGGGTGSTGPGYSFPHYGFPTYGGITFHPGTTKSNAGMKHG

Sequence: AGTTGAGGACTTTCCAGGC
- IC50: 85 fold molar excess
